These results are taken from PubChem BioAssay (NCI).

Structures are written as SMILES. This is part of a sample that, as a whole, favours compounds with a hit. Of some 83,000 tested, about 20% had one in any assay.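 The test compound was applied at a single concentration to cells in 96-well plates for 48 hours, and percent growth was recorded.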 Unmarked numbers belong to inactive results. How the source made its calls: active means growth percent below 10; inactive means the rest.

The test system of the assay is KM12 colon. Kind of assay: NCI-60 one-dose screen, 48 h (100 = growth as untreated, 0 = no growth, -100 = all killed). The conditions noted are these: 10 µM unless noted.
In the case of `Cn1c(=O)c2c(nc(NC3=NS(=O)(=O)c4ccccc43)n2Cc2ccccc2)n(C)c1=O`, the growth was 99.9%.
Take `COc1ccc(C/C(C)=C(/c2ccc(OCCN3CCCCCC3)cc2)c2ccc(OC(=O)NCc3ccccc3)cc2)cc1`: the growth was 80.9%.
On to `Cn1cc(-c2csc(-c3cn(C(=O)OC(C)(C)C)c4ccccc34)n2)c2ccnc(Cl)c21`, for which the growth was 50.4%.
The value for `CCN(C(=O)N1CCN(c2cc3c(cc2F)c(=O)c(C(=O)O)cn3C2CC2)CC1)c1nc(-c2ccc(C)cc2)cs1` was 10.6%; that for `COC(=O)c1nc(-c2ccccc2)oc1S(=O)(=O)N1CCC(C(N)=O)CC1` was 87.8%.
The value for `CCCCSCC(=O)c1ccccc1` was 98.5%.
As to `Cc1ccc(Nc2nc(-c3ccc(F)cc3)c(C#N)c(=O)n2C)cc1`, the growth was 87.7%.
`COc1cccc(OC)c1Oc1c(-c2nc3ccccc3s2)c(C)nn1-c1ccccc1`: the growth is 59.7%.
Regarding `Cc1ccccc1CNc1c2ccccc2nc2ccccc12`, the growth was 16.9%.
Take `COc1ccc2nc3ccccc3c(NCc3ccc(F)cc3)c2c1`: the growth is 28.7%.
Turning to `O=C1NC(=O)c2c1c1c3ccccc3[nH]c1c1oc3cc(Br)ccc3c21`, the growth is 64.4%.
The value for `COc1ccc(-c2nnc(SCC(=O)Nc3ccc(/C(C)=N\O)cc3)n2-c2ccccc2)cc1OC` was 106%; that for `CC1=CCC[C@@H]2C1(C)CC[C@H](C)[C@@]2(C)CC1=CC(=O)C(SC(C)(C)C)=CC1=O` (some centres undefined) was 93.1%.
For `CCn1cc(CNc2ccc(C(=O)Nc3cc4cc(OC)c(OC)cc4c(C)n3)cc2)c(C)n1`, the growth is 23%.
